# Results: PubChem BioAssay (NCATS)
# Inconclusive results are not listed. Where a call stands in place of a potency, no number is given. Values without a mark were called inactive. Active and inactive are the calls of the source. Calls follow the shape of the dose curve; as a rule, active = well fitted cell-killing curve with a large enough effect; inconclusive = small, poorly fitted or top-dose-only effect, or effect the other way; inactive = flat fitted curve, though single readings scatter.
# Tests used:
# Assay in all cases: Primary qHTS to identify gynecologic anti-cancer compounds using libraries of approved drugs and bioactive compounds (AID 1345084); also: nearly all actives have a fitted effect of over 55% in size
# C33A = conditions: Gynecologic cancer cell panel viability, ATPlite luminescence, 48 h; series mostly up to 57.5 µM
# Method in brief: (§1)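 48 h compound exposure at 37 C, 5% CO2; five-point qHTS. ATPlite luminescence readout of cell ATP.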
# CAOV3 = conditions: Gynecologic cancer cell panel viability, ATPlite luminescence, 48 h; series mostly up to 57.5 µM
# Method in brief: as §1
# CASKI = conditions: Gynecologic cancer cell panel viability, ATPlite luminescence, 48 h; series mostly up to 57.5 µM
# Method in brief: as §1
# Es-2 = conditions: Gynecologic cancer cell panel viability, ATPlite luminescence, 48 h; series mostly up to 57.5 µM
# Method in brief: as §1
# HeLa = conditions: Gynecologic cancer cell panel viability, ATPlite luminescence, 48 h; series mostly up to 57.5 µM
# Method in brief: as §1
# Hek293T = conditions: Gynecologic cancer cell panel viability, ATPlite luminescence, 48 h, control line for the selectivity index; series mostly up to 57.5 µM
# Method in brief: as §1
# JEG-3 = conditions: Gynecologic cancer cell panel viability, ATPlite luminescence, 48 h; series mostly up to 57.5 µM
# Method in brief: as §1
# OV90 = conditions: Gynecologic cancer cell panel viability, ATPlite luminescence, 48 h; series mostly up to 57.5 µM
# Method in brief: as §1
# PA-1 = conditions: Gynecologic cancer cell panel viability, ATPlite luminescence, 48 h; series mostly up to 57.5 µM
# Method in brief: as §1
# SKOV3 = conditions: Gynecologic cancer cell panel viability, ATPlite luminescence, 48 h; series mostly up to 57.5 µM
# Method in brief: as §1
# Tov-21-G = conditions: Gynecologic cancer cell panel viability, ATPlite luminescence, 48 h; series mostly up to 57.5 µM
# Method in brief: as §1
# Tov112D = conditions: Gynecologic cancer cell panel viability, ATPlite luminescence, 48 h; series mostly up to 57.5 µM
# Method in brief: as §1
# Potency is read from the fitted curve at half-maximal effect.
smiles,measurement,setting,value
c1cn2cc(-c3ccc4cn[nH]c4c3)nc(Nc3ccc(N4CCOCC4)cc3)c2n1,Potency,C33A,2240 nM (active)
same,Potency,CAOV3,2000 nM (active)
same,Potency,CASKI,2820 nM (active)
same,Potency,Es-2,2510 nM (active)
same,Potency,HeLa,2820 nM (active)
same,Potency,Hek293T,2240 nM (active)
same,Potency,JEG-3,2820 nM (active)
same,Potency,OV90,1780 nM (active)
same,Potency,PA-1,1780 nM (active)
same,Potency,SKOV3,2820 nM (active)
same,Potency,Tov-21-G,2240 nM (active)
same,Potency,Tov112D,2240 nM (active)
C=C1CCCC2(C)CC3(OC)OC(=O)C(C)=C3CC12 (stereo unspecified),Potency,C33A,inactive
same,Potency,CAOV3,inactive
same,Potency,CASKI,inactive
same,Potency,Es-2,inactive
same,Potency,HeLa,inactive
same,Potency,Hek293T,inactive
same,Potency,JEG-3,inactive
same,Potency,OV90,inactive
same,Potency,PA-1,inactive
same,Potency,SKOV3,inactive
same,Potency,Tov-21-G,inactive
same,Potency,Tov112D,inactive
Nc1nc2c(c(=O)[nH]1)C[C@@H](CCc1ccc(C(=O)N[C@@H](CCC(=O)O)C(=O)O)cc1)CN2,Potency,C33A,631 nM (active)
same,Potency,CAOV3,inactive
same,Potency,CASKI,282 nM (active)
same,Potency,Es-2,282 nM (active)
same,Potency,HeLa,282 nM (active)
same,Potency,Hek293T,316 nM (active)
same,Potency,JEG-3,10000 nM (active)
same,Potency,OV90,501 nM (active)
same,Potency,PA-1,282 nM (active)
same,Potency,SKOV3,inactive
same,Potency,Tov-21-G,100 nM (active)
same,Potency,Tov112D,1260 nM (active)
OCc1ccc(O[C@@H]2O[C@H](CO)[C@@H](O)[C@H](O)[C@H]2O)cc1,Potency,C33A,inactive
same,Potency,CAOV3,inactive
same,Potency,CASKI,inactive
same,Potency,Es-2,inactive
same,Potency,HeLa,inactive
same,Potency,Hek293T,inactive
same,Potency,JEG-3,inactive
same,Potency,OV90,inactive
same,Potency,PA-1,inactive
same,Potency,SKOV3,inactive
same,Potency,Tov-21-G,inactive
same,Potency,Tov112D,inactive
C=CC(C)(C)C12C=C(OC)C(=O)N3C(C(C)C)C(=O)NC31N(OC)c1ccccc12 (stereo unspecified),Potency,C33A,inactive
same,Potency,CAOV3,inactive
same,Potency,CASKI,inactive
same,Potency,Es-2,inactive
same,Potency,HeLa,inactive
same,Potency,Hek293T,inactive
same,Potency,JEG-3,inactive
same,Potency,OV90,inactive
same,Potency,PA-1,inactive
same,Potency,SKOV3,inactive
same,Potency,Tov-21-G,inactive
same,Potency,Tov112D,inactive
COC(=O)CCC(=O)OC[C@]1(C)CCC[C@@]2(C)C3CC[C@]4(C)C=CC3(CCC12)C4 (stereo partly specified),Potency,C33A,inactive
same,Potency,CAOV3,inactive
same,Potency,CASKI,inactive
same,Potency,Es-2,inactive
same,Potency,HeLa,inactive
same,Potency,Hek293T,inactive
same,Potency,JEG-3,inactive
same,Potency,OV90,inactive
same,Potency,PA-1,inactive
same,Potency,SKOV3,inactive
same,Potency,Tov-21-G,inactive
same,Potency,Tov112D,inactive
C=CC(C)(CC/C=C(\C)C(=O)OC)OC1OC(COC(=O)CC(C)(O)CC(=O)O)C(OC2OC(CO)C(O)C(O)C2O)C(O)C1O (stereo unspecified),Potency,C33A,inactive
same,Potency,CAOV3,inactive
same,Potency,CASKI,inactive
same,Potency,Es-2,inactive
same,Potency,HeLa,inactive
same,Potency,Hek293T,inactive
same,Potency,JEG-3,inactive
same,Potency,OV90,inactive
same,Potency,PA-1,inactive
same,Potency,SKOV3,inactive
same,Potency,Tov-21-G,inactive
same,Potency,Tov112D,inactive
C/C=C(/COC(=O)/C(C)=C/C)C(=O)OC(CC)c1ccc(OC)c(OC)c1 (stereo unspecified),Potency,C33A,inactive
same,Potency,CAOV3,inactive
same,Potency,CASKI,inactive
same,Potency,Es-2,inactive
same,Potency,HeLa,inactive
same,Potency,Hek293T,inactive
same,Potency,JEG-3,inactive
same,Potency,OV90,inactive
same,Potency,PA-1,inactive
same,Potency,SKOV3,inactive
same,Potency,Tov-21-G,inactive
same,Potency,Tov112D,inactive
CC1CCC2(C=O)C(CO)=CCCC2C1(C)CC(=O)O (stereo unspecified),Potency,C33A,inactive
same,Potency,CAOV3,inactive
same,Potency,CASKI,inactive
same,Potency,Es-2,inactive
same,Potency,HeLa,inactive
same,Potency,Hek293T,inactive
same,Potency,JEG-3,inactive
same,Potency,OV90,inactive
same,Potency,PA-1,inactive
same,Potency,SKOV3,inactive
same,Potency,Tov-21-G,inactive
same,Potency,Tov112D,inactive
CN=C(N)NCCCCC/C=C(/C)CC(C)C1OC(=O)C(C)C(O)/C=C/C(C)C(O)CC(O)C(C)C(O)CCC(C)C(O)CC2(O)OC(CC(OC(=O)CC(=O)O)CC(O)CC(O)C(C)C(O)/C(C)=C/CCC1C)CC(O)C2O (stereo unspecified),"activity change, negative = cytotoxicity",C33A,11.4% [at 11.6 µM]
same,"activity change, negative = cytotoxicity",CAOV3,12.9% [at 11.6 µM]
same,"activity change, negative = cytotoxicity",CASKI,9.88% [at 11.6 µM]
same,"activity change, negative = cytotoxicity",Es-2,0.226% [at 11.6 µM]
same,"activity change, negative = cytotoxicity",HeLa,3.51% [at 11.6 µM]
same,"activity change, negative = cytotoxicity",Hek293T,10.1% [at 11.6 µM]
same,"activity change, negative = cytotoxicity",JEG-3,16% [at 11.6 µM]
same,"activity change, negative = cytotoxicity",OV90,7.81% [at 11.6 µM]
same,"activity change, negative = cytotoxicity",PA-1,16.3% [at 11.6 µM]
same,"activity change, negative = cytotoxicity",SKOV3,0% [at 11.6 µM]
same,"activity change, negative = cytotoxicity",Tov-21-G,3.06% [at 11.6 µM]
same,"activity change, negative = cytotoxicity",Tov112D,-6.61% [at 11.6 µM]
CC(C)=CCC/C(C)=C/CCC1(C)Oc2c(c(O)cc3c2CN(C(CCC(=O)O)C(=O)O)C3=O)CC1O (stereo unspecified),Potency,C33A,inactive
same,Potency,CAOV3,inactive
same,Potency,CASKI,inactive
same,Potency,Es-2,inactive
same,Potency,HeLa,inactive
same,Potency,Hek293T,inactive
same,Potency,JEG-3,inactive
same,Potency,OV90,inactive
same,Potency,PA-1,inactive
same,Potency,SKOV3,inactive
same,Potency,Tov-21-G,inactive
same,Potency,Tov112D,inactive
CC1(C)CC[C@]2(C(=O)O)CC[C@]3(C)C(=CCC4[C@@]5(C)CC[C@H](O[C@@H]6O[C@H](CO)[C@@H](O)[C@H](O)[C@H]6O[C@@H]6O[C@H](CO)[C@@H](O)[C@H](O)[C@H]6O)[C@@](C)(CO)C5CC[C@]43C)[C@@H]2C1 (stereo partly specified),Potency,C33A,inactive
same,Potency,CAOV3,inactive
same,Potency,CASKI,inactive
same,Potency,Es-2,inactive
same,Potency,HeLa,inactive
same,Potency,Hek293T,inactive
same,Potency,JEG-3,inactive
same,Potency,OV90,inactive
same,Potency,PA-1,inactive
same,Potency,SKOV3,inactive
same,Potency,Tov-21-G,inactive
same,Potency,Tov112D,inactive
C=C[C@]1(C)C=C2CCC3C(C)(CCC[C@@]3(C)C(=O)O)C2CC1 (stereo partly specified),Potency,C33A,inactive
same,Potency,CAOV3,inactive
same,Potency,CASKI,inactive
same,Potency,Es-2,inactive
same,Potency,HeLa,inactive
same,Potency,Hek293T,inactive
same,Potency,JEG-3,inactive
same,Potency,OV90,inactive
same,Potency,PA-1,inactive
same,Potency,SKOV3,inactive
same,Potency,Tov-21-G,inactive
same,Potency,Tov112D,inactive
